Measurements from PubChem BioAssay.
Calls of active or inactive are those of the source.

Legend:
Albumin (Bos taurus) = Albumin (Bos taurus) (UniProt P02769); test: bovine serum albumin binders on microarray, profiling panel, artefact control for SMM control protein annotation, biochemical, small-molecule microarray, Alexa647 label, 635/667 nm fluorescence (AID 1118); conditions: BSA-A647 binding, fluorescence 635 nm, higher = more signal;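 further: score merges 667 nm emission intensity and signal-to-noise per printed compound spot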
Albumin (Bos taurus), sequence (P02769 whole entry, looked up): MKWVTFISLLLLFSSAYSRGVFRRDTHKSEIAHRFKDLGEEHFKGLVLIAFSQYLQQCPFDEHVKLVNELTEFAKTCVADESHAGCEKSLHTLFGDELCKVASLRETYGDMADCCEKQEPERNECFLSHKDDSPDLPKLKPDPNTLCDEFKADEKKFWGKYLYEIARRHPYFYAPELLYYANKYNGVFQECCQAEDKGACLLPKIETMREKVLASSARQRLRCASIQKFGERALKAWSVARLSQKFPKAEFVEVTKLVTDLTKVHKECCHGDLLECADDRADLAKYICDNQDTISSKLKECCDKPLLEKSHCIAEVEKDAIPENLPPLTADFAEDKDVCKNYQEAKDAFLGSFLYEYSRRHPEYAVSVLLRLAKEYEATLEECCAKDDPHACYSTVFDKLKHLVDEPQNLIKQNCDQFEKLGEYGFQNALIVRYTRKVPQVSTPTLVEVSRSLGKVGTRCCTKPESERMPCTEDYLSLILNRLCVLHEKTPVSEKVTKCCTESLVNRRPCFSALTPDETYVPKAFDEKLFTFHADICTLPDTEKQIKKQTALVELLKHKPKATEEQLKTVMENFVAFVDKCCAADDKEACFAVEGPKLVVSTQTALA

[1] = small-molecule microarray binders of probe aXIP, primary screen, biochemical, NeuroSMM set, 635/667 nm fluorescence (AID 1119); conditions: higher = more signal, called active from +8 up or from −8 down;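 further: probe is the protein aXip251-270 applied at 1 µg/mL to compound-printed slides; binding of probe to printed compounds measured as 667 nm fluorescence plus signal to noise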
[2] = small-molecule binders of probe aNOTCH3, primary screen, biochemical, small-molecule microarray, 635/667 nm fluorescence (AID 1120); conditions: higher = more signal;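 further: probe is a biotin-tagged antibody raised against NOTCH3 rather than NOTCH3 protein; score merges spot fluorescence near 667 nm with spot signal to noise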
[3] = small-molecule binders of probe aNOTCH2, primary screen, biochemical, small-molecule microarray, 635/667 nm fluorescence (AID 1121); conditions: higher = more signal;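 further: score merges feature fluorescence read at 667 nm with its signal to noise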
[4] = molecular target: Carbonic anhydrase 2 (Homo sapiens) (UniProt P00918); test: CAII small-molecule binders, profiling panel, biochemical, small-molecule microarray, Alexa647-labelled CAII (AID 1122); conditions: CAII-A647 binding fluorescence, higher = more signal
[5] = COS7 lysate on small-molecule microarray, probe aHis, 635 nm (AID 1123); conditions: COS7 cell lysate, fluorescence, higher = more signal;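 further: z-score combines 667nm fluorescence intensity with signal-to-noise per printed compound spot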
[6] = compound binding in COS7 lysate, probe aLAP1, primary screen, cell lysate, small-molecule microarray (AID 1124); conditions: probe aLAP1, fluorescence, higher = more signal;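 further: lysate comes from COS7 cells expressing LAP1 and is applied at 0.3 µg/mL; score merges spot fluorescence near 667 nm with signal-to-noise over triplicate slides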
Sam68 (KHDRBS1) = test: Sam68 small-molecule binders, primary screen, biochemical, small-molecule microarray, 635 nm fluorescence (AID 1125); conditions: small-molecule microarray binding, higher = more signal;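 further: score merges 667 nm channel intensity with signal to noise over triplicate slides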
[7] = system: Chordin-like protein 2 (CHRDL2); test: CHRDL2 small-molecule binders, primary screen, biochemical, small-molecule microarray, 635 nm fluorescence (AID 1126); conditions: small-molecule microarray binding, fluorescence 635 nm; higher = more signal;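 further: printed compound slides probed with Chrdl2 protein at 4 µg/mL for 1 h at 4 C; score merges 667 nm emission intensity with signal to noise over three replicate slides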
[8] = molecular target: Concanavalin-A (Canavalia ensiformis) (UniProt P02866); test: ConA small-molecule binders, primary screen, artefact control for SMM control protein annotation, biochemical, small-molecule microarray, Alexa647 label, 635 nm (AID 1127); conditions: ConA-A647 binding fluorescence, higher = more signal;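 further: z combines 667 nm emission intensity with signal-to-noise across three replicate slides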
Concanavalin-A (Canavalia ensiformis), sequence (P02866 whole entry, looked up): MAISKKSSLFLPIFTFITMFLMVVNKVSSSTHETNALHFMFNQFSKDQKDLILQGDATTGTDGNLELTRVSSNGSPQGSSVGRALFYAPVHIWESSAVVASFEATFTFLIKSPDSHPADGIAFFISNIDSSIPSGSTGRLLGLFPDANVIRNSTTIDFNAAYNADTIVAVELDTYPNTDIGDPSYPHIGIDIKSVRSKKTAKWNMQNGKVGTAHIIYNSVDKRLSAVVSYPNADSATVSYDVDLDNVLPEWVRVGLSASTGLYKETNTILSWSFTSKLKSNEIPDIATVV

[9] = anti-His antibody binders, primary screen, artefact control for SMM control protein annotation, biochemical, small-molecule microarray, 635 nm fluorescence (AID 1128); conditions: anti-His Alexa647 antibody binding, higher = more signal;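 further: score merges feature fluorescence with signal-to-noise for each printed compound spot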
[10] = system: Human papillomavirus type 1a E7 protein (residues 1-88); test: HPV1a E7 small-molecule binders, primary screen, biochemical, small-molecule microarray, residues 1-88, 635 nm (AID 1129); conditions: small-molecule microarray binding, fluorescence 635 nm; higher = more signal
[11] = molecular target: Focal adhesion kinase 1 (Homo sapiens) (UniProt Q05397); test: small-molecule microarray binders of FAK, primary screen, biochemical, 635/667 nm fluorescence, BSA, DTT (AID 1130); conditions: PTK2 binding, 635 nm fluorescence, higher = more signal;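 further: composite of spot emission at 667 nm and signal to noise over triplicate slides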
Focal adhesion kinase 1 (Homo sapiens), sequence (Q05397 whole entry, looked up): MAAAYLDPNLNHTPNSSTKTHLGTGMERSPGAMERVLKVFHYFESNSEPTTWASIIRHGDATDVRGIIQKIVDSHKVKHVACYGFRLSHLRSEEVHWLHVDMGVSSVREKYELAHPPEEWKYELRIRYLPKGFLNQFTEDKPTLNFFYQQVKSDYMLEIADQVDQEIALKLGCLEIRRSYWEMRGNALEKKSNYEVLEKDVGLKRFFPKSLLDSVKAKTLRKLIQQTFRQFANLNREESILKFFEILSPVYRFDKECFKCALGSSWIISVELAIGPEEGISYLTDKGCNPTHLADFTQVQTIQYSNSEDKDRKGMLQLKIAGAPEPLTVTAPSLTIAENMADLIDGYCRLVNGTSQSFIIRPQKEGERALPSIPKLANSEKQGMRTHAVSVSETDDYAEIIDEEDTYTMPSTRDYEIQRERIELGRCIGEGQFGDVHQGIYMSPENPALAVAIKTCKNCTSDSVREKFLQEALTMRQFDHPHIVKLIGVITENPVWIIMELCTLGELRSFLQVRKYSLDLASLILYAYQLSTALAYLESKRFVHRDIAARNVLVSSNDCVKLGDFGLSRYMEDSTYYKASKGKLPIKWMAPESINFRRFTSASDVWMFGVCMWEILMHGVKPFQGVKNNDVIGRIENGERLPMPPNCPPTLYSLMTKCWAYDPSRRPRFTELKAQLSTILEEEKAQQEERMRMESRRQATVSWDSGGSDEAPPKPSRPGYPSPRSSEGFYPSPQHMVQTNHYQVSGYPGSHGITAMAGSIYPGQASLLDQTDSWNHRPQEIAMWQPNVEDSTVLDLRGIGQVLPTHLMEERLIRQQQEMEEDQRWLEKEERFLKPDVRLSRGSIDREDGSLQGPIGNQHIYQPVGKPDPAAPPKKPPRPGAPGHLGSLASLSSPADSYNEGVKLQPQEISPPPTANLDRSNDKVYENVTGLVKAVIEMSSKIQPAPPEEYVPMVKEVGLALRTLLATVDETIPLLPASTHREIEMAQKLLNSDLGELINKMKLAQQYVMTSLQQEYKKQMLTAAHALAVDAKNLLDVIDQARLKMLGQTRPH

[12] = system: Fibrinogen (Alexa647-labelled); test: fibrinogen binders on compound microarrays, profiling panel, artefact control for SMM control-protein annotation, biochemical, small-molecule microarray, 635/667 nm fluorescence (AID 1131); conditions: fibrinogen-A647 binding fluorescence, higher = more signal;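 further: z-score merges 667 nm fluorescence with per-spot signal-to-noise over triplicate slides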
[13] = molecular target: Follistatin (Homo sapiens) (UniProt P19883); test: follistatin binders on small-molecule microarrays, primary screen, biochemical, small-molecule microarray, 635/667 nm fluorescence (AID 1132); conditions: FST binding, 635 nm fluorescence, higher = more signal
Follistatin (Homo sapiens), sequence (P19883 whole entry, looked up): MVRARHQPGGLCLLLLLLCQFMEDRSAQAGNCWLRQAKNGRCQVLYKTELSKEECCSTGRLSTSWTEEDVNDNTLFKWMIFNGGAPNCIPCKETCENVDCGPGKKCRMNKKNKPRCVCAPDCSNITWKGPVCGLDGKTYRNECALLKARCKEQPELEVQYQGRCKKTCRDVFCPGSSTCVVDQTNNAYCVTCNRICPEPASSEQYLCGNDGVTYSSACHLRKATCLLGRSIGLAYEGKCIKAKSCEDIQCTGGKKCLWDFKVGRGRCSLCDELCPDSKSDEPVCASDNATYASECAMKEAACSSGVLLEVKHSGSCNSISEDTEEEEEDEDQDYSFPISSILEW

[14] = molecular target: Fibroblast growth factor 2 (Homo sapiens) (UniProt P09038); test: FGF2 binders on small-molecule microarrays, primary screen, biochemical, small-molecule microarray, 635/667 nm fluorescence (AID 1133); conditions: small-molecule microarray binding, FGF2, fluorescence 635/667; higher = more signal
Fibroblast growth factor 2 (Homo sapiens), sequence (P09038 whole entry, looked up): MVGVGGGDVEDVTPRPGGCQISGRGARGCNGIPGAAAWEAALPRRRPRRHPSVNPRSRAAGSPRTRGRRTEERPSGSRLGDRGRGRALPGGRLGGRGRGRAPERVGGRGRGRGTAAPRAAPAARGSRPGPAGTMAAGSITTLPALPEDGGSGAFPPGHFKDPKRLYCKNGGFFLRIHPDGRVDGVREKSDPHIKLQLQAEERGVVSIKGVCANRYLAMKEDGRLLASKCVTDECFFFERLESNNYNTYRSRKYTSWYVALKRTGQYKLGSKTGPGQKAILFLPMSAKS

[15] = mitochondrial membrane potential change in A549 cells, profiling panel, cell-based, JC-1 fluorescence, basal, 24 h, 100 nL (AID 1138); conditions: higher = more signal;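 further: A549 lung adenocarcinoma cells under basal conditions with no added stimulus; test concentration not given here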
Lefty1 = Lefty1 binders on small-molecule microarrays, primary screen, biochemical, small-molecule microarray, 635/667 nm fluorescence (AID 1139); conditions: small-molecule microarray binding, fluorescence 635/667; higher = more signal
[16] = system: wheat germ agglutinin (Triticum aestivum), Alexa647-labelled; test: wheat germ agglutinin binders on compound microarrays, profiling panel, artefact control for SMM control-protein annotation, biochemical, small-molecule microarray, 635/667 nm fluorescence (AID 1140); conditions: WGA-A647 binding, 635 nm fluorescence, higher = more signal;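 further: score merges 667 nm feature emission with signal to noise over triplicate slides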
[17] = molecular target: Luciferin 4-monooxygenase (Photinus pyralis) (UniProt P08659); test: firefly luciferase enzyme inhibitors, primary screen, biochemical, luminescence, purified enzyme, 2006 set (AID 1141); conditions: SteadyGlo luminescence, 30 min, higher = more signal, called active from +8 up or from −8 down;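 further: cell-free assay with purified firefly luciferase at 100 ng per well in PBS; test concentration not given here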
Luciferin 4-monooxygenase (Photinus pyralis), sequence (P08659 whole entry, looked up): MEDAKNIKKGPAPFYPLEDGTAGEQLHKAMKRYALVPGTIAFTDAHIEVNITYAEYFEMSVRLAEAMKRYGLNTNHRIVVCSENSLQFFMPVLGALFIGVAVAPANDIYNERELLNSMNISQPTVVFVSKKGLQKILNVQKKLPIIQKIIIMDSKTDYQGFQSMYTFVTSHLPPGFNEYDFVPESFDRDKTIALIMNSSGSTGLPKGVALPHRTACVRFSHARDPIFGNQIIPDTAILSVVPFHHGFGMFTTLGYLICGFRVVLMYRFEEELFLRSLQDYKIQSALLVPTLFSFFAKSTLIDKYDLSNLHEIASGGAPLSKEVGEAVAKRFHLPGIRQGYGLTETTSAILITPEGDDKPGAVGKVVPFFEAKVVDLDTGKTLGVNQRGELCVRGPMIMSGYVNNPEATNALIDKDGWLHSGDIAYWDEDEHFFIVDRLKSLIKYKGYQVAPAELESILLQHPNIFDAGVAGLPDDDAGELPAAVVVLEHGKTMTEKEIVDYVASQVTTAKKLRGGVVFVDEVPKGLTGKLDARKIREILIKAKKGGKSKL

Row | SMILES | composite z-score (Albumin (Bos taurus)) | composite Z-score [1] | composite z-score [2] | composite z-score [3] | composite z-score [4] | composite z-score [5] | composite z-score [6] | composite z-score (Sam68 (KHDRBS1)) | composite z-score [7] | composite z-score [8] | composite z-score [9] | composite z-score [10] | composite z-score [11] | composite z-score [12] | composite z-score [13] | composite z-score [14] | z-score [15] | composite z-score (Lefty1) | composite z-score [16] | z-score [17]
1 | CCN1C(=O)[C@H]2[C@H]3[C@H](O)[C@H](O)CC(=O)[C@H]3CC[C@H]2C1=O | 0.234 | -0.274 (inactive) | -0.0921 | -0.0793 | 0.0164 | -0.209 | 0.0555 | 0.47 | 0.689 | 0.541 | 0.463 | 0.809 | 0.0493 | 0.861 | 0.486 | 0.485 | -0.335 | 0.559 | 0.145 | -0.371 (inactive)
2 | COC(=O)C1=C(C)N(Cc2ccccc2)[C@]23O[C@](C(=O)OC)(C(=O)N2[C@@H]1c1ccccc1)C(C(=O)OC)=C3C(=O)OC | 0.387 | -0.177 (inactive) | 0.201 | -0.0439 | 0.489 | 0.421 | -0.624 | 0.988 | 0.503 | 1.18 | 0.686 | 0.653 | 0.0309 | 0.784 | 0.732 | 0.808 | -0.489 | 1.09 | -0.0964 | -0.371 (inactive)
3 | CCC(=O)[C@@]1(O)C(=O)N2C(=C3C(=O)OCC[C@@H]31)N(Cc1ccccc1)C(C)=C(C(=O)OC)[C@H]2c1ccccc1 | -0.111 | 0.256 (inactive) | 0.0597 | -0.158 | -0.109 | 0.0028 | 0.137 | 0.431 | 0.627 | 0.602 | 0.188 | 0.405 | 1.08 | 0.375 | 0.538 | 0.465 | 0.523 | 0.436 | 0.0183 | -0.901 (inactive)
4 | CC(CCN1CCCc2nc(C)c(C)cc21)=NOC(C)CN1CCCCc2nc(C)c(C)cc21 (stereo not given) | -0.0931 | 1.62 (inactive) | 0.539 | 0.101 | 0.618 | 0.84 | 0.247 | 1.3 | 1.06 | 1.01 | 0.363 | 1.2 | 0.687 | 0.567 | 1.27 | 0.785 | 0.539 | 0.91 | 0.829 | -0.0922 (inactive)
5 | CC(C)CCN1CCc2nc(COc3ccccc3)c3c(c2C1)CO[C@@H](C)C3 | 0.536 | 0.354 (inactive) | -0.0343 | -0.0797 | 0.319 | 0.965 | 0.378 | 0.0676 | 0.119 | 0.432 | 0.683 | 0.132 | 0.233 | 0.602 | 0.0413 | -0.0961 | 1.71 | 0.0377 | 0.451 | -0.781 (inactive)
6 | CO[C@H]1COC(=O)[C@H](C)NC(=O)[C@@H](C)COC(=O)[C@H]2CCCN2C(=O)CC=C[C@H]1C | -0.74 | -0.533 (inactive) | -0.178 | -0.148 | -0.273 | -0.414 | -0.0354 | 0.476 | 1.17 | -0.229 | -0.395 | 0.185 | 0.0089 | -0.157 | 0.593 | 0.806 | -0.392 | 0.632 | -0.375 | 0.574 (inactive)
7 | CC(C)=CCCC(C)=CCON=C1C[C@@H](O)[C@@H](O)[C@@H]2[C@@H]3C(=O)N(Cc4ccccc4)C(=O)[C@@H]3CC[C@@H]12 | 0.772 | -0.349 (inactive) | -0.0395 | -0.193 | -0.148 | 0.043 | -0.0612 | 0.571 | 1.4 | 0.304 | 0.546 | -0.369 | -0.0506 | -0.266 | 1.07 | 1.44 | 0.071 | 0.894 | -0.0507 | 1.19 (inactive)
8 | COC(=O)[C@@H]1CC[C@H](C)[C@@H](c2ccc(C)cc2)N1C(=O)c1ccc(C=NO[C@@H]2O[C@H](COC(C)=O)[C@@H](OC(C)=O)[C@H](OC(C)=O)[C@H]2OC(C)=O)cc1 | 0.322 | 0.265 (inactive) | -0.217 | -0.0596 | -0.0477 | 0.234 | 0.116 | 1.05 | 0.452 | 1.01 | 2.08 | 0.68 | -0.169 | 0.926 | 0.551 | 0.336 | 0.0992 | 1.06 | 0.347 | 0.945 (inactive)
9 | COC(=O)[C@H](C)NC(=O)CCC1CC(OC(=O)NCc2ccc3c(c2)OCO3)CC2(CCCC(COC(=O)NCCc3ccccc3OC)O2)O1 (stereo not given in full) | 0.159 | 0.0923 (inactive) | -0.125 | -0.0646 | 0.472 | 1.36 | 0.117 | 0.735 | -0.0443 | -0.706 | 0.911 | 0.638 | -0.122 | 0.626 | -0.0381 | -0.0304 | 0.159 | -0.0317 | 0.817 | 0.559 (inactive)
10 | COC(=O)CC=C[C@@H](C)[C@@H](C=NOCC[C@@H]1C=C[C@H](OC(C)=O)[C@@H](COC(C)=O)O1)OC | -0.395 | 0.181 (inactive) | -0.0006 | -0.115 | -0.0197 | 0.849 | -0.0402 | 0.411 | 0.432 | -0.319 | -0.131 | 0.34 | 0.222 | -0.902 | 0.73 | 0.785 | 0.493 | 0.66 | -0.876 | 0.177 (inactive)
11 | Cn1c(=O)n2n(c1=O)[C@H]1[C@H](O)[C@@H]3O[C@@H]3C(=O)[C@H]1CC2 | -0.161 | -0.301 (inactive) | -0.172 | -0.124 | -0.0126 | -0.0596 | 0.0837 | 0.327 | 0.387 | 0.513 | -0.0542 | 0.827 | -0.515 | 0.289 | 0.537 | 0.348 | -0.572 | 0.455 | 0.138 | -0.28 (inactive)
